Assay [1] concerns PRMT1 (protein arginine N-methyltransferase 1). The assay can be described thus: PRMT1 binders on small-molecule microarrays, primary screen, biochemical, small-molecule microarray, 635 nm fluorescence (AID 1088).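 Note: binding of Prmt1 protein to compounds spotted on small-molecule microarray slides.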 The conditions noted are these: small-molecule microarray binding, higher = more signal.
Assay [2] is described as follows: yeast growth modulation, basal conditions, primary screen, YJM789 clinical isolate, OD600, 24 h (AID 1089).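 Note: growth of clinical yeast isolate S. cerevisiae YJM 789 seeded 1000 cells per well; test concentration not given here.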 Particulars: S. cerevisiae YJM789 growth, higher = more signal, called active from +8 up or from −8 down.
Assay [3] in a line: fission yeast growth modulation, primary screen, strain 972, OD600, 24 h, no modulator (AID 1090).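 Note: basal condition with compound alone and no growth modifier present; test concentration not given here.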 The conditions noted are these: S. pombe 972 growth, higher = more signal, called active from +8 up or from −8 down.
The nature of assay [4]: S. cerevisiae growth modulation with rapamycin, primary screen, strain BY4716, OD600, 96 h (AID 1091). Note: test concentration not given here. The conditions noted are these: higher = more signal, called active from +8 up or from −8 down.
The target of assay [5] is Torsin-1A-interacting protein 2 (Homo sapiens) (UniProt Q8NFQ8). Nature of the assay: LULL1 binders on small-molecule microarray, primary screen, cell lysate, human LULL1 lysate, 635/667 nm fluorescence (AID 1092).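 Note: probe is lysate of COS7 cells overexpressing human LULL1; score merges per-feature 667 nm fluorescence with signal-to-noise.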 The conditions noted are these: hLULL1 lysate binding, 635 nm fluorescence, higher = more signal.
Assay [6] is described as follows: E. coli growth modulation, two-sided OD650, primary screen, E. coli filamentation project, strain DRC41, 24 h (AID 1093).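 Note: MC1000 strain lacking acrAB efflux and sulA so SOS filamentation is blocked; test concentration not given here.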 The conditions noted are these: OD650, 24 h, higher = more signal, called active from +8 up or from −8 down.
The nature of assay [7]: small-molecule microarray binders of probe aLefty2, primary screen, biochemical, biotinylated probe, 635/667 nm fluorescence (AID 1094).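 Note: score merges spot fluorescence near 667 nm with spot signal-to-noise ratio.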 The conditions noted are these: higher = more signal.
Assay [8] has as its system Noggin (protein binding on small-molecule microarray). The assay can be described thus: Noggin binders on small-molecule microarray, primary screen, biochemical, 635/667 nm fluorescence (AID 1095).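 Note: score merges 667 nm feature fluorescence with signal to noise over triplicate slides.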 Particulars: 635 nm fluorescence, higher = more signal.
The target in assay [9] is Neurogenic locus notch homolog protein 3 (Homo sapiens) (UniProt Q9UM47). The assay can be described thus: NOTCH3 binders on small-molecule microarray, primary screen, biochemical, 635/667 nm fluorescence (AID 1096). Particulars: NOTCH3 binding, 635 nm fluorescence, higher = more signal.
The nature of assay [10]: small-molecule microarray binders of probe aEGFR, primary screen, biochemical, biotinylated probe, 635/667 nm fluorescence (AID 1097).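 Note: probe is a biotinylated anti-EGFR antibody binding compounds printed on slides; score combines fluorescence near 667 nm and signal to noise of each spot.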 The conditions noted are these: higher = more signal.
The subject of assay [11] is Plasmodium falciparum Sir2 (PF13_0152, Sir2A). Nature of the assay: pfSir2 binders on small-molecule microarrays, primary screen, biochemical, small-molecule microarray, 635 nm fluorescence (AID 1098).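 Note: score merges spot fluorescence intensity with its signal-to-noise ratio.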 The conditions noted are these: small-molecule microarray binding, fluorescence 635 nm; higher = more signal.
The nature of assay [12]: small-molecule microarray binders of probe aDKK1, primary screen, biochemical, biotinylated probe, 635/667 nm fluorescence (AID 1099).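 Note: score merges 667nm spot fluorescence with signal to noise across triplicate slides; reference of the scale not given here.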 Particulars: higher = more signal.
Assay [13] is described as follows: small-molecule microarray binders of probe aCHRDL2, primary screen, biochemical, biotinylated probe, 635/667 nm fluorescence (AID 1100). The conditions noted are these: higher = more signal.
The nature of assay [14]: splicing luciferase reporter signal modulators, primary screen, spliceosome inhibition project, cell-based, HEK293, splice +/- reporter (AID 1101).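 Note: HEK293 cells carrying a splicing-competent luciferase reporter gene; test concentration not given here.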 Particulars: luminescence, 24 h, higher = more signal, called active from +8 up or from −8 down.
Assay [15] concerns the target Fibroblast growth factor 10 (Homo sapiens) (UniProt O15520). Nature of the assay: FGF10 binders on small-molecule microarrays, primary screen, biochemical, small-molecule microarray, 635 nm fluorescence (AID 1102). Particulars: FGF10 binding, fluorescence 635 nm, higher = more signal.
For assay [16], the system named is glycogen synthase kinase-3 (GSK3A per assay name; protocol says GSK3B). The assay can be described thus: GSK3 binders on small-molecule microarrays, primary screen, biochemical, small-molecule microarray, 635 nm fluorescence, GSK3A (AID 1103). Note: the record names both GSK3A and GSK3B. Particulars: small-molecule microarray binding, fluorescence 635 nm; higher = more signal.
Assay [17] deals with Epidermal growth factor receptor (Homo sapiens) (UniProt P00533). Nature of the assay: EGFR binders on small-molecule microarrays, primary screen, biochemical, small-molecule microarray, 635 nm fluorescence (AID 1104).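 Note: score merges 667 nm emission intensity with spot signal to noise over triplicate slides.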 Particulars: EGFR binding, higher = more signal.
Assay [18] addresses Follistatin-related protein 3 (Homo sapiens) (UniProt O95633). Nature of the assay: FSTL3 binders on small-molecule microarrays, primary screen, biochemical, small-molecule microarray, 635 nm fluorescence (AID 1105).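 Note: score merges emission near 667 nm and signal to noise per printed spot across three slides.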 Particulars: FSTL3 binding, higher = more signal.
Assay [19] has as its target Dickkopf-related protein 1 (Homo sapiens) (UniProt O94907). The assay can be described thus: DKK1 binders on small-molecule microarrays, primary screen, biochemical, small-molecule microarray, 635 nm fluorescence scan (AID 1106).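 Note: score merges emission near 667 nm with signal to noise over three replicate slides.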 Particulars: DKK1 binding, higher = more signal.
The test system of assay [20] is Inhibin beta A chain (activin A). Nature of the assay: INHBA (activin A) binders on microarrays, primary screen, biochemical, small-molecule microarray, 635 nm fluorescence scan (AID 1107).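 Note: mouse activin A protein probed at 4.33 µg/mL on printed slides; score merges bound-protein fluorescence near 667 nm with spot signal-to-noise.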 The conditions noted are these: small-molecule microarray binding, higher = more signal.

Calls of active or inactive are those of the source.

Dickkopf-related protein 1 (Homo sapiens), sequence (O94907 whole entry, looked up): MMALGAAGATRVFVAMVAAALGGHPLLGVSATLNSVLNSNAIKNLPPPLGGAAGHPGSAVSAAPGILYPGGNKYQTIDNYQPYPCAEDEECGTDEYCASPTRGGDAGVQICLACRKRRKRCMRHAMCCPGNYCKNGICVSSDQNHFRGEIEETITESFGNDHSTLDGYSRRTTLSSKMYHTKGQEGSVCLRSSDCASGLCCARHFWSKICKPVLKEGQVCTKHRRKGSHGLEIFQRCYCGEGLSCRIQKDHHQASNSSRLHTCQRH
Epidermal growth factor receptor (Homo sapiens), sequence (P00533 whole entry, looked up): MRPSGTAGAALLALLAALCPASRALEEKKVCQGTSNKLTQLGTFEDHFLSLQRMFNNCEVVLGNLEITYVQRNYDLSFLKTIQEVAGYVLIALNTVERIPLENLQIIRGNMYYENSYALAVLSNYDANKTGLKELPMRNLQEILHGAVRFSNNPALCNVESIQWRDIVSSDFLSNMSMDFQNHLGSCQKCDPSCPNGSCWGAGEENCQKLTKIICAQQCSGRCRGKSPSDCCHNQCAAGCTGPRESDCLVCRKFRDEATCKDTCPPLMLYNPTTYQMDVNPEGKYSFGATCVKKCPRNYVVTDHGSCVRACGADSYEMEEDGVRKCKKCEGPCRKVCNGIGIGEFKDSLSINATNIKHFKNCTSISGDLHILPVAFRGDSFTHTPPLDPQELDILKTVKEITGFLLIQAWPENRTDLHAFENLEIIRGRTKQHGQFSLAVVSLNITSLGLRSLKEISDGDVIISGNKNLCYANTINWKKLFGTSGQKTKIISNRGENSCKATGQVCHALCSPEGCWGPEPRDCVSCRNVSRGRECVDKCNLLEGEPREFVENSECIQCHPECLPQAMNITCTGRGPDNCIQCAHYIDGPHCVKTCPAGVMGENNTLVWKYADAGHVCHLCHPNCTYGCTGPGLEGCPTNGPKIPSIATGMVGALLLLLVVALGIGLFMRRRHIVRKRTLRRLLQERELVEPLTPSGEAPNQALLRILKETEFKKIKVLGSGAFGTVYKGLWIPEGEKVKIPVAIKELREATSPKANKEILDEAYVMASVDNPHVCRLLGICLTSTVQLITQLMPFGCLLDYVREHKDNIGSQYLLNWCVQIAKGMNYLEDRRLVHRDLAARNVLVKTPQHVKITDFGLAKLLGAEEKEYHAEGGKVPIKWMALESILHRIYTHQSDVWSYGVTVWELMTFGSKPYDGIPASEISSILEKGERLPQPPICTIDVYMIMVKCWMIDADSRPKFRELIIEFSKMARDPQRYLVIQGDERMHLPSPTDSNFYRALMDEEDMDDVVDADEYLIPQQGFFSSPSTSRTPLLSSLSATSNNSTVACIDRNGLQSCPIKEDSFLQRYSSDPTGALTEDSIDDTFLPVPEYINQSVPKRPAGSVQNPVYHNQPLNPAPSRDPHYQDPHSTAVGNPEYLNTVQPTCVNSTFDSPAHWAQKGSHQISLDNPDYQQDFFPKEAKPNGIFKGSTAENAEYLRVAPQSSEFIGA
Neurogenic locus notch homolog protein 3 (Homo sapiens), sequence (Q9UM47 whole entry, looked up): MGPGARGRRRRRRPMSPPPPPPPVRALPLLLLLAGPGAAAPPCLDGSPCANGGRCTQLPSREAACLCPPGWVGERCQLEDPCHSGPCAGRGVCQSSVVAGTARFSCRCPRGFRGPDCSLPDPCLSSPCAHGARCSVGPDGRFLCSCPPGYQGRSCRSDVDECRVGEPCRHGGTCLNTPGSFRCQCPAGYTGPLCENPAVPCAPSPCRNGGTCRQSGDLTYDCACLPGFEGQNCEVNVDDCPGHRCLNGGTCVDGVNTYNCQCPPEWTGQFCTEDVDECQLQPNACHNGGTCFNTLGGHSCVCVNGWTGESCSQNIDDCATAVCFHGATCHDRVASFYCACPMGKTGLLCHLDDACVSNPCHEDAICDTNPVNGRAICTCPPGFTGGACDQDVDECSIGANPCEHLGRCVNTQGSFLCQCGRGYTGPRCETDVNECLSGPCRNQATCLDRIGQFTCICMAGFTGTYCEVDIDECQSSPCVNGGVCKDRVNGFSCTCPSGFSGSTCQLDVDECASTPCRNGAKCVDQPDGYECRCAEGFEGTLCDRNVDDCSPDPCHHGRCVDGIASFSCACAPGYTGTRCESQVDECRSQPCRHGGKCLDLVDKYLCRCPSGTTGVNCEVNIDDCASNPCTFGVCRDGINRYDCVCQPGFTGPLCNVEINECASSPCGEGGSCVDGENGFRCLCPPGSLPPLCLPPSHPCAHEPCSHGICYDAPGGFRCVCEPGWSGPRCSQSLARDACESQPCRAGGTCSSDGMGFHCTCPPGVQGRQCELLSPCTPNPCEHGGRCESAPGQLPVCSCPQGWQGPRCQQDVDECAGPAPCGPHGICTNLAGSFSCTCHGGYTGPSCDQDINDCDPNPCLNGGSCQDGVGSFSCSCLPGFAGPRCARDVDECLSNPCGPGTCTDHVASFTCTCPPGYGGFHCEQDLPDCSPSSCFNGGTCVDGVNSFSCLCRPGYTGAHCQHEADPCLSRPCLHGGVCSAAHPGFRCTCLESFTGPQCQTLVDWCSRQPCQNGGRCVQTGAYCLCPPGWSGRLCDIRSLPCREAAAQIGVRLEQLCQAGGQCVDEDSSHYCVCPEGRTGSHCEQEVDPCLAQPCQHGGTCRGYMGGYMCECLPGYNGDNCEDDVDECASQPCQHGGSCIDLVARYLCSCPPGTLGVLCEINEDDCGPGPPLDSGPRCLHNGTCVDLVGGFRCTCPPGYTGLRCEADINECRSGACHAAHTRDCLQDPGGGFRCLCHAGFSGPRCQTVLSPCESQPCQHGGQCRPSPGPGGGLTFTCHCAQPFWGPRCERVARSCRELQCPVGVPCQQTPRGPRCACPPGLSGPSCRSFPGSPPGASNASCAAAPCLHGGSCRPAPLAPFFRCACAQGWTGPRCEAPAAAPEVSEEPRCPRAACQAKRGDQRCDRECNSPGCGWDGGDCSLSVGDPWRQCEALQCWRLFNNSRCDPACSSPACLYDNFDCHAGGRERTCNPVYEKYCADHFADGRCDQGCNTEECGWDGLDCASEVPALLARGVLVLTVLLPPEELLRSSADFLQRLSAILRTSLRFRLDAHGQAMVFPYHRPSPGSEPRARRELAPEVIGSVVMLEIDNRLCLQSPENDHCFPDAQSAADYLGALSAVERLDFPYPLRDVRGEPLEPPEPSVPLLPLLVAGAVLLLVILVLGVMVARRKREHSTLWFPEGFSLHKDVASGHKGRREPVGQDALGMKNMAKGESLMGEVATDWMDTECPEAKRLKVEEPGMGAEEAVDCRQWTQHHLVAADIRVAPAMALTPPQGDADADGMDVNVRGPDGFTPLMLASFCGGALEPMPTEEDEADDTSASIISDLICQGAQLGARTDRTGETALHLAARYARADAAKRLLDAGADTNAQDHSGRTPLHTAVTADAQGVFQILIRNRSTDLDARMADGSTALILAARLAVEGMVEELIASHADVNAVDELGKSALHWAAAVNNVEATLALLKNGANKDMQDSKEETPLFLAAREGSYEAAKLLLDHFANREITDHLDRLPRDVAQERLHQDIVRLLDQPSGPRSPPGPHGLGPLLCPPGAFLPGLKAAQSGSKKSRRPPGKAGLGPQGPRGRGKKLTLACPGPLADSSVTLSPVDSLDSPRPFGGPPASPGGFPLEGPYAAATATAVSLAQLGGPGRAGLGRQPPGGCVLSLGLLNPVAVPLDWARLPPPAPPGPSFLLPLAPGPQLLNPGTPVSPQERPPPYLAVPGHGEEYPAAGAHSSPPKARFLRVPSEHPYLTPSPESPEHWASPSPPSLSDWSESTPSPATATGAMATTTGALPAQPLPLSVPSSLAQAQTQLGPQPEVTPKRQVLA
Follistatin-related protein 3 (Homo sapiens), sequence (O95633 whole entry, looked up): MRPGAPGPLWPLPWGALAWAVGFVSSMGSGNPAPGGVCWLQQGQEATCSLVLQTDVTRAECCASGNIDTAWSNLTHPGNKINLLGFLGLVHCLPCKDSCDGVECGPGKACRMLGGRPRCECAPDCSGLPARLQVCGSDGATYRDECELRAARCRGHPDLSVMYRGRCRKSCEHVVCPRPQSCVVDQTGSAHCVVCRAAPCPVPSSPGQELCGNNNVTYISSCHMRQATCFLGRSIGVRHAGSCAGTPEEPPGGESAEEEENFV
Fibroblast growth factor 10 (Homo sapiens), sequence (O15520 whole entry, looked up): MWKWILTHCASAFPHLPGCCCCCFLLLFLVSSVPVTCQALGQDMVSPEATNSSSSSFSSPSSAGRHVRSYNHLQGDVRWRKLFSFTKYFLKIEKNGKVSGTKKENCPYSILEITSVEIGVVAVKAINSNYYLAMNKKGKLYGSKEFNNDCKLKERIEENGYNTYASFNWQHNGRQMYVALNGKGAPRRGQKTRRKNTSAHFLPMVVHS
Torsin-1A-interacting protein 2 (Homo sapiens), sequence (Q8NFQ8 whole entry, looked up): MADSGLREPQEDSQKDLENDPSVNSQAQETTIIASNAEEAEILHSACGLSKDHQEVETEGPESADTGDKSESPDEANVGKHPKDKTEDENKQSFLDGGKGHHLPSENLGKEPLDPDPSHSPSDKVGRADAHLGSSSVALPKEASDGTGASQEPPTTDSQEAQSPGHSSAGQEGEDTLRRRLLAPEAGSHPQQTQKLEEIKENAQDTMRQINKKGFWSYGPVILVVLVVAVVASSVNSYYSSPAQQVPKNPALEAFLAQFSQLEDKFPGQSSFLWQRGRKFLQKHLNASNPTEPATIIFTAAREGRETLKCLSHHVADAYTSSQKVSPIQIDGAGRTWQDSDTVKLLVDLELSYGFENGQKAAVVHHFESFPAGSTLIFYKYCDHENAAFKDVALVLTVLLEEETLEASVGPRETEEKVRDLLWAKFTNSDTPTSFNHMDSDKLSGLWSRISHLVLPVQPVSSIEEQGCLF

Consider `C[C@H]1Cc2c(-c3ccccc3)nc3c(c2CO1)CN(CCOc1ccccc1)CC3`, for which the composite z-score is 1.56 in [1]; 2.3 in assay [5]; -0.161 in assay [7]; 0.472 in assay [8]; 1.12 in assay [9]; -0.0114 in [10]. In addition, the composite z-score in assay [11] is 1.21; in assay [12] it was -0.357; in [13], -0.815; in assay [15], 1.19; in assay [16], 1.28; in assay [17] it was 0.65. Further, the figures for the composite z-score in assay [18], in assay [19] and in assay [20] were 1.29, 0.94 and 0.127, respectively. Moreover, the z-score in assay [2] was -0.0387 (inactive); in assay [3], -1.24 (inactive); in assay [4], -0.142 (inactive); in assay [6], 1.91 (inactive); in assay [14], -0.512 (inactive).
Regarding `CCOC(=O)NN=C1C[C@@H](O)[C@@H](O)[C@@H]2[C@@H]3C(=O)N(C[C@@H]4CCCO4)C(=O)[C@@H]3CC[C@@H]12`, the composite z-score was 0.0939 in [1]; 0.375 in assay [5]; -0.0458 in [7]; 0.642 in assay [8]; 0.697 in assay [9]; -0.0681 in assay [10]. In addition, the composite z-score in assay [11] was 0.419; in assay [12] it was -0.147; in assay [13] it was -0.133; in assay [15], 0.137; in [16] it was 0.197; in assay [17] it was 0.364. Besides, the composite z-score in assay [18] was 0.342; in assay [19], -0.0134; in assay [20], -0.0039. Besides, the z-score was 0.822 (inactive) in [2]; -0.408 (inactive) in [3]; 0.256 (inactive) in assay [4]; 0.757 (inactive) in assay [6]; 0.104 (inactive) in assay [14].
Turning to `CCCNC(=O)[C@@H]1c2ccccc2C(=O)N(c2ccc(C)cn2)[C@H]1c1ccc(CO)cc1`, the composite z-score was 0.129 in [1]; 0.553 in assay [5]; -0.0769 in assay [7]; -1.08 in assay [8]; -0.798 in assay [9]; -0.299 in [10]. Further, the composite z-score in assay [11] is 1.78; in assay [12], 0.662; in assay [13], 0.733; in assay [15], -0.584; in assay [16], -0.503; in assay [17] it was -0.327. The composite z-score in assay [18] was -1.06; in assay [19] it was -0.537; in assay [20], 1.14. Further, the z-score in assay [2] was -1.03 (inactive); in [3], -0.144 (inactive); in [4], -0.926 (inactive); in [6] it was -0.0365 (inactive); in assay [14], 1.12 (inactive).
Regarding `COc1ccc(O[C@H]2C=C[C@@H](c3ccccc3)O[C@@H]2COC(=O)CCC(C)=NO[C@H](C)c2cn([C@@H]3COC[C@H]3O)nn2)cc1`, the composite z-score in assay [1] was 1.53; in [5], 0.146; in assay [7] it was -0.181; in [8], 0.525; in assay [9] it was 0.942; in assay [10], -0.148. For the same compound, the composite z-score is 0.716 in [11]; -0.226 in assay [12]; -0.791 in assay [13]; 0.39 in assay [15]; 0.387 in [16]; 0.562 in assay [17]. The values for the composite z-score in [18], in [19] and in [20] were 0.706, 0.583 and -0.298, respectively. The z-score was -0.88 (inactive) in assay [2]; -0.757 (inactive) in assay [3]; -0.56 (inactive) in assay [4]; 0.508 (inactive) in [6]; -1.25 (inactive) in assay [14].
With `CCOC(=O)[C@H](Cc1ccccc1)NC(=O)CCC1CC(OC(=O)NCc2ccc3c(c2)OCO3)CC2(CCCC(COC(=O)NCc3ccccc3)O2)O1` (stereo not given in full), the composite z-score in [1] is 1.06; in assay [5], 1.27; in [7], -0.0174; in assay [8] it was 0.573; in assay [9] it was 0.941; in assay [10], -0.0084. The composite z-score in assay [11] is 0.403; in [12], -0.125; in [13], -0.468; in assay [15], 1.02; in [16], 0.78; in [17], 0.361. Further, the composite z-score is 1.02 in assay [18], 0.606 in [19] and -0.303 in assay [20]. For the same compound, the z-score in assay [2] was 0.284 (inactive); in assay [3], 0.158 (inactive); in assay [4], 0.942 (inactive); in assay [6], 0.641 (inactive); in assay [14], -1.03 (inactive).

The record behind these values is PubChem BioAssay.
